Laboratory results from PubChem BioAssay (NCATS).
Inconclusive results are not listed. Values without a mark were called inactive. The source made the active and inactive calls. Calls come from the whole dose curve; as a rule, active = well fitted curve in the direction sought with a large enough effect in the signal ratio, with a control signal flat (not every such curve was filed as active); inconclusive = small, poorly fitted or top-dose-only effect, or effect the other way, or a change in a side signal; inactive = no such curve, though single readings can be large or run the other way; the % refers to the signal ratio.

Target: Peroxisome proliferator-activated receptor gamma (Homo sapiens) (UniProt P37231)
Assay: qHTS assay for small molecule agonists of peroxisome proliferator-activated receptor gamma signaling (AID 588536)
Settings: HEK293 PPARg-UAS-bla, beta-lactamase ratio, 16 h; series mostly up to 76.7 µM; activation: at the top concentration
Description: NIH Chemical Genomics Center [NCGC] U.S. Environmental Protection Agency [EPA] National Institutes of Environmental Health Sciences [NIEHS] National Toxicology Program [NTP] NCGC Assay Overview The Peroxisome proliferator-activated receptors (PPARs) are lipid-activated transcription factors of the nuclear receptor superfamily with three distinct subtypes namely PPAR alpha, PPAR delta (also called PPAR beta) and PPAR gamma. All these subtypes heterodimerizes with Retinoid X receptor (RXR) and these heterodimers regulate transcription of various genes. PPAR-gamma (glitazone receptor) agonists have been used in the treatment of type 2 diabetes and dyslipidaemia. It is involved in the regulation of glucose and lipid metabolism. PPAR-gamma activates certain genes like Paraoxonase 1 which is responsible for hydrolyzing organophosphates. PPAR-gamma agonists may also be therapeutically important in the treatment of coronary artery disease, obesity and cancer and atherosclerosis.
NCGC Assay Protocol Summary Using a beta-lactamase reporter-gene under control of Peroxisome Proliferator-Activated-gamma (PPAR-gamma) response element, a cell-based assay [GeneBLAzer PPAR-gamma-UAS-bla assay developed by Invitrogen] was used to measure PPAR-gamma ligands signaling. GeneBLAzer PPAR-gamma-UAS-bla-HEK293 cells were used with assay medium containing 1% charcoal/dextran treated FBS. The assay was performed in clear bottom black Greiner 1536-well plates. Rosiglitazone was used in the screen as the positive control. Library compounds were measured for their ability to stimulate the reporter gene activity. Compounds were screened in a titration series in 1536-well format. The fluorescence intensity (405 nm excitation, 460/530 nm emission) was measured using an EnVision plate reader. Data was normalized relative to Rosiglitazone control (2 uM, 100%), and DMSO only wells (basal, 0%). Concentration-response titration points for each compound were fitted to the Hill equation yielding concentrations of half-maximal stimulation (EC50) and maximal response (efficacy) values. qHTS protocol for PPAR-gamma beta-lactamase assay in agonist mode [Step] [Parameter] [Value] [Description] 1. Reagent; 6 uL; 3000 cells/well 2. Incubation; 37 C for 6 - 6.5 hrs 3. Compounds; 23 nL; 0.59 nM to 92 uM 4. Controls (Rosiglitazone); 23 nL, - One column with dose response, start 19 uM, 1:3 dilutions in duplicates - Final concentrations of 2 uM and 0.5 uM in two columns 5. Incubation; 37 C for 16 hrs 6. Detection reagent; 1 uL of CCF4-dye 7. Incubation; RT for 2 hrs 8. Detection; Fluorescence; Envision plate reader

Peroxisome proliferator-activated receptor gamma (Homo sapiens), sequence (P37231 whole entry, looked up): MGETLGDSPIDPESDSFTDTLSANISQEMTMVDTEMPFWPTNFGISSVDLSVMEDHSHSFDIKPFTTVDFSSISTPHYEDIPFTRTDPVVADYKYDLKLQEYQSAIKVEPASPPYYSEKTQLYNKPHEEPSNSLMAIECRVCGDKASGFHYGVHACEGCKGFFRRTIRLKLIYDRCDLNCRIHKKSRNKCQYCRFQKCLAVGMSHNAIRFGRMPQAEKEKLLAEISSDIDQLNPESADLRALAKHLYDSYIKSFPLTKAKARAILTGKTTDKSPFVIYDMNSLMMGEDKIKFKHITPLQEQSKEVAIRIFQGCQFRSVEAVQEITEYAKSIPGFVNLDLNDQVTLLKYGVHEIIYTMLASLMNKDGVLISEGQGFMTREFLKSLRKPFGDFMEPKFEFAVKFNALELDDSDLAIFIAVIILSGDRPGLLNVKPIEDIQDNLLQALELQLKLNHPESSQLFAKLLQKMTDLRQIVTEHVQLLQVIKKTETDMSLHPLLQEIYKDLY

Row | SMILES | activation [%] | Potency
1 | CCOP(=S)(OCC)OC(Cl)C(Cl)(Cl)Cl (stereo not given) | -6.52 | –
2 | O=[N+]([O-])C(Br)Br | 6.75 | –
3 | CCNc1nc(Cl)nc(NC(C)(C)C)n1 | -7.66 | –
4 | C=CCOC(=O)C(C)(C)OC(=O)c1cc(-n2c(=O)cc(C(F)(F)F)n(C)c2=O)ccc1Cl | -5.4 | –
5 | CN(C)c1ccc(C(=O)c2ccc(N(C)C)cc2)cc1 | -15.7 | –
6 | CCCOc1nn(C(=O)NS(=O)(=O)c2ccccc2C(=O)OC)c(=O)n1C | 3.72 | –
7 | CCC/C(=N\OCC)C1=C(O)CC(CC(C)SCC)CC1=O (stereo not given) | 12.4 | –
8 | CC1(C)CON(Cc2ccccc2Cl)C1=O | 1.06 | –
9 | CCOP(=S)(Oc1cnc(C(C)(C)C)nc1)OC(C)C (stereo not given) | -6.63 | –
10 | Nc1nc(N)nc(Cl)n1 | – | inactive
11 | CNC(=O)Oc1cccc(N=CN(C)C)c1 | 8.77 | –
12 | O=[As](O)(O)O | -4.21 | –
13 | C#CCO | 0.329 | –
14 | CCNC(=O)NC(=O)/C(C#N)=N/OC | -1.92 | –
15 | CCOP(=O)(OCC)SCS(=O)(=O)C(C)(C)C | -1.26 | –
16 | COP(=S)(OC)Oc1ccc([N+](=O)[O-])c(C)c1 | -7.65 | –
17 | O=[N+]([O-])c1ccc(Oc2ccc(C(F)(F)F)cc2[N+](=O)[O-])cc1 | – | 3.55 µM (active)
18 | CCOc1nc(C(Cl)(Cl)Cl)ns1 | -4.03 | –
19 | CC(C)C1(C)N=C(c2ncccc2C(=O)O)NC1=O (stereo not given) | -1.51 | –
20 | C=CC(=O)NCO | 5.71 | –

Row | SMILES | activation [%] | Potency
21 | COP(=O)(OC)O/C(C)=C/C(=O)N(C)C | 5.69 | –
22 | COC(=O)c1sccc1S(=O)(=O)NC(=O)Nc1nc(C)nc(OC)n1 | -0.363 | –
23 | CCOP(=S)(OCC)Oc1cnc2ccccc2n1 | -0.949 | –
24 | CNC(=O)O/N=C(\SC)C(=O)N(C)C | -4.18 | –
25 | CCOP(=O)(OCC)SCSP(=S)(OCC)OCC | 0.211 | –
26 | COc1ccc(O)c(C(C)(C)C)c1 | 1.76 | –
27 | O=[N+]([O-])Nc1nccn1Cc1ccc(Cl)nc1 | 8.12 | –
28 | OC(Cn1cncn1)(c1ccc(F)cc1)c1ccccc1F (stereo not given) | -0.315 | –
29 | [CH3][Sn]([Cl])([Cl])[Cl] | -3.29 | –
30 | Cc1cnc(C2=NC(C)(C(C)C)C(=O)N2)c(C(=O)O)c1 (stereo not given) | – | inactive
31 | CCOP(OCC)OCC | -2.07 | –
32 | CCCC1COC(Cn2cncn2)(c2ccc(Cl)cc2Cl)O1 (stereo not given) | -6.35 | –
33 | Nc1c(Cl)c(F)nc(OCC(=O)O)c1Cl | -2.11 | –
34 | CCOP(=S)(OCC)SCC(=O)NC(C)C | 2.67 | –
35 | CC(C)(C)C(=O)[C@@H](Oc1ccc(Cl)cc1)n1cncn1 | -5.39 | –
36 | CCCCOC(=O)c1ccccc1C(=O)O | 6.67 | –
37 | CCOS(=O)(=O)OCC | 2.71 | –
38 | CCOP(=S)(OCC)SCSP(=S)(OCC)OCC | 2.69 | –
39 | CC(C)(C)C(=O)[C@H](Oc1ccc(Cl)cc1)n1cncn1 | -1.57 | –
40 | Nc1cnn(-c2ccccc2)c(=O)c1Cl | -1.83 | –
